Test results reported in PMC4552634, “A New Set of Chemical Starting Points with Plasmodium falciparum Transmission-Blocking Potential for Antimalarial Drug Discovery” (PLoS ONE, 2015).
The campaign covered roughly 13,000 compounds. About 3,200 (25%) showed an effect of 50% or more. This is one part of the list.

What follows are molecules tested on P. falciparum stage V gametocytes. Conditions: 48 h, 5 µM; inhibitor.
Parameters: BacTiter-Glo ATP luminescence viability of purified stage V gametocytes in 384-well plates, per cent inhibition versus DMSO

Row | SMILES | % Inhibition [%]
1 | COc1ccc2c(c1)Sc1ccccc1C(N1CCN(CCO)CC1)C2 (stereo not shown) [TCMDC-139028] | -3.41
2 | O=C(C=Cc1ccc(Cl)c(Cl)c1)NCCCCCN1CCC(CCCNS(=O)(=O)c2ccc(Br)cc2)CC1 [TCMDC-139590] | 106.1
3 | CC(CO)(CO)NCc1cc2c3ccccc3c(CNC(C)(CO)CO)cc2c2ccccc12 [TCMDC-137752] | 88.47
4 | COc1cccc2c1CCN(CCN1CCC(NC(=O)c3ccc(-c4cccc(Cl)c4Cl)cc3)CC1)C2 [TCMDC-135476] | 76.97
5 | O=C1C2=C(Nc3ccccc3SC2c2ccccc2)c2ccccc21 (stereo not drawn) [TCMDC-123496] | 22.47
6 | O=C1OC(c2cc3ccccc3n2S(=O)(=O)c2ccccc2)(c2cc3ccccc3n2S(=O)(=O)c2ccccc2)c2ccccc21 [TCMDC-131245] | 29.52
7 | CC1CCC(C[C@@H](C(=O)N[C@@H](CCC(=O)N2CCCCC2)C(=O)Nc2nccs2)[C@H](C(C)C)N(O)C=O)CC1 (stereo partly shown) [TCMDC-138168] | -16.64
8 | CN(CCN1CCC(c2c[nH]c3ccccc23)CC1)C(=O)OCCCCCNC(=O)/C=C/c1ccc(Cl)c(Cl)c1 [TCMDC-139374] | -36.9
9 | COc1ccc(C(=O)CCC(=O)N(CCC2CCCN2C)Cc2ccc(-c3ccc(CNCCc4ccc(S(C)(=O)=O)cc4)cn3)cc2)cc1F (stereo not shown) [TCMDC-141513] | -2.666
10 | CCNC(=O)N1CCc2ccc(Oc3nc(NCc4ccccc4OC)ncc3C)cc2CC1 [TCMDC-133414] | 17.56
11 | Cc1ccc(-c2nc3ccccc3o2)cc1NCc1cc(Cc2ccccc2)ccc1O [TCMDC-125705] | -21.71
12 | S=C(NCCCCCN1CCC(c2c[nH]c3ccccc23)CC1)Nc1ccc(Cl)c(Cl)c1 [TCMDC-139170] | -11.79
13 | Cc1cccc(NC(=O)NCc2ccccc2)n1 [TCMDC-123843] | 1.75
14 | O=C(O)C(F)(F)F.c1cc(CNCC2CCCO2)cc(-c2ccc(-c3nc4ccccc4[nH]3)s2)c1 (stereo not shown) [TCMDC-133107] | -4.99
15 | CN(C)CCOc1ccc(-c2cc(-c3ccc(Cl)c(O)c3)c(-c3ccnc(N)n3)o2)cc1 [TCMDC-141332] | 28.72
16 | NC1=NC(Cc2ccccc2)(c2ccncc2)C(=O)N1CCCc1ccccc1 (stereo not shown) [TCMDC-136557] | 2.084
17 | CN(CCN)Cc1cccc(-c2cccc(-c3nc4ccc(F)cc4[nH]3)c2)c1 [TCMDC-132822] | 48.31
18 | CCOc1c(CNCCCNc2nc3ccccc3[nH]2)cc(Br)cc1OC [TCMDC-140089] | 52.36
19 | Cn1cc(CN2CCCC(COC(c3ccc(F)cc3)c3ccc(F)cc3)C2)cn1 (stereo not shown) [TCMDC-136043] | -3.69
20 | CC1CCC(C[C@@H](C(=O)N[C@H](C(=O)Nc2nccs2)[C@@H](C)O)[C@H](CCC(F)(F)F)N(O)C=O)CC1 (stereo partly shown) [TCMDC-138352] | 2.054
21 | Cc1cc(C2CCN(CCCCNC(=O)c3ccc(NC(=O)c4ccc(Cl)cc4)cc3)CC2)c(C)cc1OCCN(C)C [TCMDC-138316] | 117.2
22 | Cc1noc(C)c1-c1ccc2c(Nc3ccc(Cl)cc3)c(C(N)=O)cnc2c1.Cl [TCMDC-136010] | 9.933
23 | CCc1nc(N)nc(N)c1-c1ccc(Cl)cc1 [TCMDC-125860] | 8.374
24 | O=C(Nc1ccc2ccccc2c1)N(CCCn1ccnc1)Cc1csc(-c2ccc(CNCc3ccccc3)cc2)n1 [TCMDC-141798] | 15.32

Row | SMILES | % Inhibition [%]
25 | O=C(Nc1ccc(C(F)(F)F)cc1)NC1CCN(CCCCCNC(=O)C2CC2c2ccc(Cl)c(Cl)c2)CC1 (stereo not shown) [TCMDC-136256] | 4.226
26 | Clc1ncnc2scc(-c3ccc(Br)cc3)c12 [TCMDC-125318] | -35.26
27 | CN(C)CCC(O)C=C(c1ccc(Cl)cc1)c1ccc(Cl)cc1 (stereo not shown) [TCMDC-132094] | 12.81
28 | O=C(Nc1cccc(-c2ccc(-c3nc4ccccc4[nH]3)cc2)c1)Nc1ccc2c(c1)OCO2 [TCMDC-133164] | -3.868
29 | COc1ccc(NC(=O)NC2CCN(c3ccnc4cc(Cl)ccc34)C2)cc1 (stereo not shown) [TCMDC-133647] | -25.5
30 | CC(C)CCNCc1c(O)ccc2ccccc12 [TCMDC-137596] | 6.02
31 | CC(CN1CCN(C)CC1)C(=O)Nc1ccc(-c2ccc(-c3nc4ccccc4[nH]3)cc2)cc1 (stereo not shown) [TCMDC-137148] | 72.16
32 | O=C(Nc1ccc(-n2ccc(C(F)(F)F)n2)cc1)c1cccs1 [TCMDC-125785] | 28.31
33 | Cc1cccc2[nH]c(-c3cccc(-c4cccc(NC(=O)c5cnccc5C(F)(F)F)c4)c3)nc12 [TCMDC-137118] | 53.02
34 | COc1cc(Nc2nccc(N3CCC(NC(=O)c4cc5ccccc5s4)C3)n2)cc(OC)c1OC (stereo not shown) [TCMDC-133624] | 0.1379
35 | NC(=O)C1CCN(Cc2ccc(-c3ccc(-c4nc5cc(F)ccc5[nH]4)cc3)cc2)CC1.O=C(O)C(F)(F)F [TCMDC-132693] | 4.411
36 | COc1ccc2c(NN=Cc3cccc(F)c3)cc(C)nc2c1 [TCMDC-142085] | 106.9
37 | N#Cc1cccc(NC(=O)Nc2cccc(-c3cccc(-c4nc5ccccc5[nH]4)c3)c2)c1 [TCMDC-133193] | -45.89
38 | N#Cc1ccc2c(c1)CCN(CCC1CCC(NC(=O)c3cc4ccccc4[nH]3)CC1)CC2 (stereo not drawn) [TCMDC-139633] | -57.67
39 | COc1c(C2CCN(CCCCNC(=O)c3cc(-c4ccc(Cl)cc4)oc3C)CC2)ccc2c1CCCC2 [TCMDC-134696] | 7.674
40 | Cc1cnc(N2CCN(CC3CCN(C)CC3)CC2)nc1Oc1ccc(-n2ccnc2)cc1 [TCMDC-132782] | 41.72
41 | c1ccc(Oc2ccc(Nc3nc(NCCc4cnc[nH]4)nc(NC4CCCC4)n3)cc2)cc1 [TCMDC-139745] | 20.05
42 | CC(Oc1ccc(Cl)cc1)C(=O)NCCC1CCN(CCCCCNC(=O)/C=C/c2ccc(Cl)c(Cl)c2)CC1 (stereo not drawn) [TCMDC-140003] | 96.79
43 | CNC(=O)Cc1ccc(C(=O)Nc2cccc(-c3ccc(-c4nc5cccc(C)c5[nH]4)s3)c2)cc1 [TCMDC-137076] | -37.06
44 | COc1cc(C2C(Oc3ccccc3)C(=O)N2Cc2ccc(F)cc2)cc(OC)c1OC (stereo not shown) [TCMDC-125396] | 72.32
45 | COc1cccc(C2(NC[C@@H](O)[C@H](Cc3ccccc3)NC(=O)c3ccccc3)CCCCC2)c1 [TCMDC-135740] | 7.84
46 | O=C(Nc1cc(F)cc(F)c1)NC1CCN(CCCCCNC(=O)C2CC2c2ccc(Cl)c(Cl)c2)CC1 (stereo not shown) [TCMDC-136252] | 75.57
47 | COc1ccccc1-c1cccc(-c2cccc(NC(=O)c3ccc([N+](=O)[O-])o3)c2)n1 [TCMDC-124800] | 105.3
48 | CCCC(C)NC[C@@H](O)[C@H](Cc1ccccc1)NC(=O)c1cc(C2CCCC2)cc(N2CCCCS2(=O)=O)c1 (stereo partly drawn) [TCMDC-135216] | 60.63

Row | SMILES | % Inhibition [%]
49 | Nc1ncc(-c2cn[nH]c2)cc1-c1nc2ccc(Cl)cc2[nH]1 [TCMDC-133560] | -7.229
50 | O=C(NCCCCN1CCN(c2nsc3ccccc23)CC1)c1ccccc1C(=O)NCCCCN1CCN(c2nsc3ccccc23)CC1 [TCMDC-137241] | 54.48
51 | CC(=O)N(Cc1nc(-c2cc(C(F)(F)F)cc(C(F)(F)F)c2)cs1)c1c(C)cccc1C [TCMDC-135641] | 20.05
52 | Cc1noc(-c2cccs2)c1C(=O)NC(C)c1cccc2ccccc12 (stereo not shown) [TCMDC-124788] | -15.69
53 | CCCc1cc(N2CCC(N(CC)CC)C2)nc(Nc2ccc(OC)cc2)n1 (stereo not shown) [TCMDC-132388] | -68.85
54 | CCCCCc1cnc2nc(N)nc(N)c2c1 [TCMDC-137922] | -4.326
55 | COc1cc(SC)c(Br)cc1-c1nc2ccncc2[nH]1 [TCMDC-138164] | -13.77
56 | O=C(Nc1cccc(-c2cccc(-c3nc4ccc(C(F)(F)F)cc4[nH]3)c2)c1)c1cccnc1 [TCMDC-136925] | -23.9
57 | O=C(Nc1c(F)cccc1F)c1cccc(-c2nn3ccccc3c2-c2ccnc(Nc3cccc(-c4cnco4)c3)n2)c1 [TCMDC-135743] | -41.11
58 | CCCc1cc([C@@H](O)[C@@H]2C[C@@H]3CCN2C[C@@H]3CC)c2ccccc2n1 [TCMDC-131428] | -9.828
59 | Cc1ccc(Nc2nc(N/N=C/c3cccc(O)c3)nc(Nc3ccc([N+](=O)[O-])cc3)n2)cc1C [TCMDC-124125] | -28.14
60 | COc1ccc(Nc2ncc(Cl)c(Nc3cccnc3C(N)=O)n2)cc1N1CCN(C)CC1 [TCMDC-134163] | 97.54
61 | CC(C)CC(NC(=O)c1ccc(F)cc1)C(=O)N[C@H](/C=N/N1CCNC1=O)CC(C)C (stereo partly shown) [TCMDC-136214] | 16.28
62 | COc1ccccc1CCCON1C(N)=NC(N)=NC1(C)C [TCMDC-131723] | 17.71
63 | CCC(=O)N1CCc2cc(Br)cc(S(=O)(=O)N3CC(C)CC(C)C3)c21 (stereo not drawn) [TCMDC-123873] | -4.792
64 | Cc1oc(-c2cccc(Oc3ccccc3)c2)nc1CN(Cc1cnn(C)c1)C(C)C [TCMDC-124609] | -17.42
65 | Nc1nc(N)c2c(Sc3ccccc3)cccc2n1 [TCMDC-131943] | 8.754
66 | COC(=O)c1ccc(CC(C)NCC(O)c2cccc(Br)c2)cc1 (stereo not drawn) [TCMDC-131437] | 10.23
67 | Cc1nc(-c2ccc(C#N)cc2)sc1C(=O)NCCCCN1CCC(c2ccc3c(c2OCCO)CCCC3)CC1 [TCMDC-138879] | 11.85
68 | Cc1cc(N[C@@H](Cc2ccccc2)C(=O)NCCOc2ccccc2)nc(NCCOc2ccccc2)n1 [TCMDC-134759] | 76.97
69 | Cc1cc(C(=O)Nc2ccc3c(c2)CCN3C2CCN(Cc3ccc(F)cc3Cl)C2)no1 (stereo not shown) [TCMDC-135081] | 2.936
70 | CCCOc1cc(Cc2cnc(N)nc2N)cc(OC)c1OC [TCMDC-137661] | 3.215
